According to PubChem BioAssay (Tox21):
Active and inactive are the calls of the source. The call rests on the fitted dose curve; in most records, active means well fitted curve in the direction sought with a large enough effect in the repeat runs; inconclusive means weak or mixed curves; inactive means flat fitted curve, though single readings scatter.
On the % scale 0 is the no-effect control and ±100 the full control effect.

Test: qHTS assay to test for compound auto fluorescence at 590 nm (red) in HEK293 cells (AID 720679)
Conditions: red autofluorescence 540/590 nm; series mostly up to 91.3 µM; fluorescence, % of fluorescent control: at the top concentration
Text: National Center for Advancing Translational Sciences [NCATS]
NIH Chemical Genomics Center [NCGC]
U.S. Environmental Protection Agency [EPA]
National Institutes of Environmental Health Sciences [NIEHS]
National Toxicology Program [NTP]
U.S. Food and Drug Administration [FDA]
Compound auto fluorescence often interferes with screening of the compound library against various biological targets and signaling pathways. Some of these compounds may have fluorophoric properties. Such properties may interfere with the assay outputs resulting in false positives and/or negatives. To decrease such complications and ensure the compound activities are relevant in terms of biological response, the Tox21 10K compound library was screened for auto fluorescence.
From the fluorophores used as reporter signals in our screening assays, the auto fluorescence equivalencies of compounds against three fluorophores have been evaluated: Triamterene, Fluorescein and Rose Bengal sodium for blue, green and red fluorescence, respectively. The fluorescence intensities were measured using Excitation/Emission wavelengths at 405/460nm, 485/535nm and 540/590nm for blue, green and red labels, respectively. This assay includes the red fluorescence data.
Tox21 Assay Protocol Summary:
2,000 HEK293 cells in 5 uL of culture medium containing 10% dialyzed FBS per well were dispensed into black wall/clear bottom 1536-well plates using a Multidrop Combi Dispenser (Thermo Scientific). The assay plates were incubated for 4-5 hr at 37C to allow cell attachment to the well bottom, followed by the transfer of 23 nL compound or DMSO vehicle by a pintool work station (Kalypsys, San Diego, CA). After the assay plates were incubated overnight at 37C and 5% CO2, fluorescence intensities in the assay plates were measured by an Envision (PerkinElmer, Shelton, CT) plate reader using three labels for measuring blue, green and red fluorescence at […] 460, 535 and 590nm respectively.
For `C[Si](C)O[Si](C)(C)O[Si](C)(C)O[Si](C)C`, the “fluorescence, % of fluorescent control” value was 0.0339% (inactive). For `O=C(O)Cn1c(C(=O)Nc2nc(-c3ccccc3Cl)cs2)cc2ccccc21`, the “fluorescence, % of fluorescent control” value was 0.43% [at 46 µM] (inactive). For `COc1ccc2[nH]c(S(=O)Cc3ncc(C)c(OC)c3C)nc2n1` (stereo not given), the “fluorescence, % of fluorescent control” value was 0.0349% [at 46 µM] (inactive). For `COc1ccc([C@@H]2Sc3ccccc3N(CCN(C)C)C(=O)[C@@H]2OC(C)=O)cc1`, the “fluorescence, % of fluorescent control” value was 0.0028% [at 46 µM] (inactive). With `CCCCCC/C=C/C=O` the “fluorescence, % of fluorescent control” value was 0.113% (inactive). With `CC/C(=C\C(=N/O)C(N)=O)C(C)[N+](=O)[O-]` (stereo not given) the “fluorescence, % of fluorescent control” value was 0.151% (inactive). For `Cn1c(N)nc2nc[nH]c2c1=O`, the “fluorescence, % of fluorescent control” value was -0.63% (inactive). With `c1ccc(-c2nc[nH]c2-c2ccccc2)cc1` the “fluorescence, % of fluorescent control” value was 0.0395% [at 46 µM] (inactive). With `Cc1ccccc1N=Nc1ccc(N=Nc2c(O)ccc3ccccc23)c(C)c1` the “fluorescence, % of fluorescent control” value was -0.151% [at 46 µM] (inactive). In the case of `COc1ccccc1OC(=O)Oc1ccccc1OC`, the “fluorescence, % of fluorescent control” value is reported as -0.164% [at 46 µM] (inactive). With `CCN(CC)CCOC(=O)C1(c2ccccc2)CCCC1` the “fluorescence, % of fluorescent control” value was -0.326% [at 46 µM] (inactive). In the case of `O=C(CC(=O)c1ccccc1)c1ccccc1`, the “fluorescence, % of fluorescent control” value is reported as -0.701% [at 95.7 µM] (inactive). In the case of `CCCCOC(O)CC` (stereo not given), the “fluorescence, % of fluorescent control” value is reported as 0.257% (inactive). With `Nc1nc(N)c(-c2ccccc2)s1` the “fluorescence, % of fluorescent control” value was 0.0321% [at 46 µM] (inactive). With `CC(=O)/C(C)=C/C1C(C)=CCCC1(C)C` (stereo not given) the “fluorescence, % of fluorescent control” value was 0.54% (inactive). For `ClC(Cl)(Cl)c1ccc(C(Cl)(Cl)Cl)cc1`, the “fluorescence, % of fluorescent control” value was -0.339% (inactive). In the case of `CC(C(=O)O)c1ccc(C(=O)c2ccccc2)s1` (stereo not given), the fluorescence, % of fluorescent control is reported as -0.0493% [at 18.6 µM] (inactive). For `CC(=O)/C=C/C1C(C)=CCCC1(C)C` (stereo not given), the “fluorescence, % of fluorescent control” value was -0.583% (inactive). With `CC(=O)O[C@@H]1C(=O)O[C@@H]2[C@H]1OC(=O)[C@@H]2OC(C)=O` the “fluorescence, % of fluorescent control” value was -0.387% [at 46 µM] (inactive). In the case of `N[C@H]1C(O)O[C@H](CO)[C@H](O)[C@@H]1O` (stereo not given in full), the “fluorescence, % of fluorescent control” value is reported as 0.21% (inactive). With `CCCCC(CC)COCCCN` (stereo not given) the “fluorescence, % of fluorescent control” value was -0.484% (inactive). For `Cc1c(Cn2ccnc2)c2ccccc2n1CCC(=O)O`, the “fluorescence, % of fluorescent control” value was 0.163% [at 46 µM] (inactive). In the case of `Cc1ccccn1`, the outcome is reported as “inactive”. For `O=C(Cl)c1ccc([N+](=O)[O-])cc1`, the “fluorescence, % of fluorescent control” value was -0.184% (inactive). With `COCCCCCCCCOCCC[Si](C)(O[Si](C)(C)C)O[Si](C)(C)C` the “fluorescence, % of fluorescent control” value was 0.278% (inactive). For `CCCCOCCOCCOCCOCCO`, the “fluorescence, % of fluorescent control” value was 0.0444% (inactive). For `CCN1CCC[C@H]1CNC(=O)c1c(OC)ccc(Br)c1OC`, the “fluorescence, % of fluorescent control” value was -0.13% [at 46 µM] (inactive). For `CCCCOC(=O)c1ccccc1C(=O)OCC(CC)CCCC` (stereo not given), the “fluorescence, % of fluorescent control” value was 0.109% (inactive). With `NCCCN(CCO)CCO` the “fluorescence, % of fluorescent control” value was -0.242% (inactive). For `CC1=CC(=O)/C(=C(/C)O)C(=O)O1`, the “fluorescence, % of fluorescent control” value was -0.113% (inactive). With `Oc1ccc(O)c2c(O)cccc12` the “fluorescence, % of fluorescent control” value was -0.117% (inactive). With `Cc1ccc(O)c([C@H](CCN(C(C)C)C(C)C)c2ccccc2)c1` the “fluorescence, % of fluorescent control” value was -0.338% [at 46 µM] (inactive). For `CN1CCC[C@@H]1c1cccnc1`, the “fluorescence, % of fluorescent control” value was 0.139% [at 46 µM] (inactive). In the case of `CCCCCCCCCC(=O)OCC`, the “fluorescence, % of fluorescent control” value is reported as 0.578% (inactive). In the case of `Oc1ccc2c(c1)OCO2`, the “fluorescence, % of fluorescent control” value is reported as -0.681% (inactive). In the case of `Cc1ccc(C(N)=O)cc1N`, the “fluorescence, % of fluorescent control” value is reported as -0.189% (inactive). In the case of `CC[C@@H]1C[C@H](N(Cc2cc(C(F)(F)F)cc(C(F)(F)F)c2)C(C)=O)c2cc(C(F)(F)F)ccc2N1C(=O)OC(C)C`, the “fluorescence, % of fluorescent control” value is reported as -0.0921% (inactive). For `O=C(NN1CCCC1)NS(=O)(=O)c1ccc(Cl)cc1`, the “fluorescence, % of fluorescent control” value was 0.0412% [at 46 µM] (inactive). For `O=c1c2ccccc2nnn1CCl`, the “fluorescence, % of fluorescent control” value was 0.469% (inactive). For `C#CCOC(=O)[C@@H](C)Oc1ccc(Oc2ncc(Cl)cc2F)cc1`, the “fluorescence, % of fluorescent control” value was -0.0391% (inactive).
